Bioassay records (PubChem)
Compounds with a hit are over-represented: about 1.2% of the library has one in this group of screens.
miR-122 sensor: miR-122 Renilla sensor signal increase in Huh7, primary screen, miR-122 inhibitor project, cell-based, single point, plate reader | activation (reporter increase), % at 12.5 µM | Huh7 miR-122 Renilla luciferase sensor, 48 h; neutral wells = 0, positive control = 100 | 0.3% of 340,000 active;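 active = mean replicate activation score at least 90 and every replicate individually at or above 90; inconclusive = only one of the two criteria met; inactive = neither criterion met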;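 note: higher luciferase means less miR-122 activity so hits act as miR-122 inhibitors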
NSD2 HMT inh: NSD2 histone methyltransferase inhibitors, primary screen, biochemical, AlphaScreen, single concentration, set 2. AID 743445, 2014. NSD2 peptide methylation, 120 min. inhibition, % at 12.5 µM. 0.54% of 310,000 active; in the data active = inhibition above about 50%
PglD DTNB: C. jejuni PglD acetyltransferase inhibitors, primary screen, biochemical, DTNB colorimetric, single point; UDP-N-acetylbacillosamine N-acetyltransferase PglD (Campylobacter jejuni); purified PglD enzyme, DTNB colorimetric CoA detection; inhibition, % at 12.5 µM; 0.098% of 360,000 active; AID 602405, 2012; in the data active = inhibition above about 16%, passing the limit was not always enough; inconclusive = no clear call, values can overlap the other calls
C2C12 statin: suppressors of statin myotoxicity in C2C12 myotubes, primary screen, cell-based, single point, plate reader. C2C12 myotubes + simvastatin, ATP luminescence, 48 h; scaled: DMSO 0, geranylgeraniol control 100. rescue of ATP level, % at 7.49 µM. 0.78% of 330,000 active. AID 602340, 2012;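 active = mean ATP rescue above about 67%, or every replicate alone reaching that limit, limit read from the data, passing the limit was not always enough; inconclusive = no clear call, values can overlap the other calls; inactive = mean under the limit and some replicate under it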;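 note: myotubes were challenged with 10 µM simvastatin during compound exposure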
AlphaScreen art: AlphaScreen signal interference with preloaded methylated product, dose response, artefact control for NSD2 inhibitor project, biochemical, cherry-picked samples; 9.4% of 1,500 active; AC35, µM (top dose mostly 10 µM); AlphaScreen artifact counterscreen, preloaded methylated H4 peptide; shares compounds with NSD2 HMT inh; call rule not given here
Hits are given with their value; 0 = inactive; ? = inconclusive; - = no result shown.

SMILES	miR-122 sensor	NSD2 HMT inh	PglD DTNB	C2C12 statin	AlphaScreen art
Cc1ccc2oc(=S)n(C)c2c1	-	0	-	-	-
CCOc1ccc(NC(=S)N2CCC(NC(=O)C3CCCCC3)CC2)cc1	0	57	-	0	0
C=CCNc1nc(Nc2ccc([N+](=O)[O-])cc2)nc(OCC)n1	-	0	-	-	-
COc1cc(NC(=O)c2[nH]c(C)c(C(C)=O)c2C)cc(OC)c1OC	0	121	0	0	0
Cc1nnc(N/N=C/c2ccc(-c3ccccc3F)o2)n1N	-	85	-	-	0
COc1ccc(Cc2nnc(NC(=O)C3CC(=O)N(c4ccc(OC)cc4)C3)s2)cc1 (configuration not stated)	0	73	0	0	0
COc1ccc(C)cc1NCc1ccc(OC)c(C)c1OC	-	80	0	0	0
CCCCN(C)C(=O)C1CCN(Cc2cccc(OCc3ccccc3)c2)CC1	0	73	0	0	0
Cc1ccc(C(=O)Nc2ccc(Cl)cc2C(F)(F)F)c(Cl)c1	0	188	0	-	0
Cc1c(Cc2ccccc2)c(=O)oc2c(O)c(O)ccc12	0	61	-	-	0
O=C(Nc1nnc(SCc2ccc(F)cc2)s1)c1ccccn1	-	65	-	-	0
COc1cc(N(C)C)ccc1C=c1c2ccccc2n2c1cc(-c1ccccc1)[n+]2C	0	85	-	-	1.5µM
C[C@@H]1CCCCO[C@H](CN(C)S(=O)(=O)c2ccccc2)[C@@H](C)CN([C@@H](C)CO)C(=O)c2cc(NC(=O)Nc3cccc4ccccc34)ccc2O1	0	-	0	-	-
C[C@H]1CN([C@@H](C)CO)S(=O)(=O)c2ccc(C3=CCCC3)cc2O[C@H]1CN(C)C(=O)c1ccccc1	0	-	0	0	-
O=C(CN1CCC(C(=O)c2ccc3c(c2)OCCO3)CC1)NCc1ccccc1	0	65	0	0	0
Cc1ccccc1NC(=O)CCN1C(=O)CSC1=O	0	0	0	0	-
Cn1c(=O)[nH]c2nnc(-c3ccc(Cl)c(Cl)c3)nc2c1=O	-	107	0	-	0
C=CCn1c(N)c(C(=O)NCC2CCCO2)c2nc3ccccc3nc21 (configuration not stated)	0	99	0	0	0
COc1ccc(S(=O)(=O)NCCc2nnc3ccc(SCC(=O)Nc4cc(C)on4)nn23)cc1	-	0	-	-	-
N#Cc1c(SCC(=O)Nc2ccc(C(F)(F)F)cc2)sc2c(O)cc(=O)[nH]c12	0	-	0	0	-
CC(C)Sc1nnc([C@H](Cc2c[nH]c3ccccc23)NC(=O)OC(C)(C)C)o1	0	54	0	-	0
CO[C@@H]1CN(C)C(=O)c2cc(NC(=O)Nc3ccc(F)cc3)ccc2OC[C@@H](C)N(C(=O)c2cnccn2)C[C@H]1C	0	-	0	0	-
CCOC(=O)C1=C(C)N=c2s/c(=C/c3cccc([N+](=O)[O-])c3O)c(=O)n2C1c1cc(OC)c(OC)c(OC)c1 (configuration not stated)	-	0	0	0	-
CCS(=O)(=O)Nc1ccc2c(c1)C(=O)N(C)C[C@H](OC)[C@H](C)CN(C(=O)C1CCC1)[C@H](C)CO2	-	-	0	0	-
COc1cccc(CN2CCC(Oc3ccc(C(=O)N4CCCCC4)cc3)CC2)c1O	0	58	0	0	0
SMILES	miR-122 sensor	NSD2 HMT inh	PglD DTNB	C2C12 statin	AlphaScreen art
C[C@@H]1CN([C@H](C)CO)C(=O)c2cc(NS(=O)(=O)c3cn(C)cn3)ccc2O[C@H]1CN(C)Cc1ccc(C(=O)O)cc1	0	-	0	0	-
C[C@H]1CN([C@@H](C)CO)C(=O)Cc2cc(NC(=O)CCCCCC(=O)Nc3ccccc3N)ccc2O[C@H]1CN(C)C(=O)Nc1ccccc1	0	-	0	0	-
NC(=O)c1nsc(C(=O)N(c2ccccc2)C(C(=O)NCC2CCCO2)c2ccc3ncccc3c2)c1N (configuration not stated)	0	59	0	0	0
C[C@H]1CN([C@@H](C)CO)C(=O)c2cccc(N(C)C)c2O[C@@H]1CN(C)Cc1ccc(C(F)(F)F)cc1	0	-	0	0	-
Cc1ccc(O)c(CNc2cccc3cccnc23)c1	-	118	-	-	0
COc1ccc(NC(=O)COc2ccc(Br)cc2)c(OC)c1	0	0	0	0	-
OC(CCN1CCCCC1)(c1ccccc1)c1ccccc1	0	-	0	0	-
O=C(/C=C/c1ccccc1)Oc1ccccc1O	-	0	-	-	-
COc1ccc(NC(=O)N2CC[C@@H]3[C@@H](CO)N(C)c4ccc(-c5ccccc5F)cc4[C@@H]32)cc1	0	-	0	0	-
CCCCC(=O)NC(=S)NNC(=O)CC#N	0	0	0	0	-
OC[C@H]1[C@H](c2ccc(C#CC3(O)CCCC3)cc2)[C@H]2CN(Cc3cncnc3)CCCCN21	0	-	0	0	-
COc1ccc(CNC(=O)CN(c2ccc(C)cc2)S(=O)(=O)c2c(C)noc2C)cc1	0	63	0	0	0
O=C(CC1(O)C(=O)Nc2cc(Cl)cc(Cl)c21)c1ccncc1 (configuration not stated)	0	97	0	0	0
O=C(CCc1nnc(-c2ccccc2)o1)NCc1cc(F)ccc1F	-	51	-	-	0
Oc1ccc(/C=N/N=C(c2ccccc2)c2ccccc2)c(O)c1O	-	76	-	-	4.2µM
C[C@@H]1CN([C@@H](C)CO)C(=O)CCCn2cc(nn2)CO[C@@H]1CN(C)C(=O)Nc1ccc(C(C)(C)C)cc1	0	-	-	0	-
Cc1cccc(OCC(=O)Nc2ncn[nH]2)c1C	0	98	0	0	0
CCOc1ccc(NCc2cccn2-c2nnc(N3CCC(C(=O)NCCCN4CCCCC4C)CC3)s2)cc1 (configuration not stated)	0	0	0	0	-
COc1cccc(C(C)(O)c2nc(-c3ccc4ccccc4c3)cs2)c1 (configuration not stated)	-	0	0	0	-
Cc1nn(C)cc1NC(=O)C[C@H]1CC[C@@H]2[C@H](COc3ccc(NC(=O)C4CCOCC4)cc3C(=O)N2C)O1	-	-	0	0	-
CCCC(=O)Nc1ccc2c(c1)C(=O)N(C)C[C@H](OC)[C@@H](C)CN(S(=O)(=O)c1cn(C)cn1)[C@@H](C)CO2	-	-	0	0	-
Cc1noc(C)c1NC(=O)N(C)C[C@@H]1OCCCC[C@H](C)Oc2ccc(NC(=O)c3ccncc3)cc2C(=O)N([C@H](C)CO)C[C@H]1C	0	-	0	0	-
CC(C)(C)c1cc(C(=O)N/N=C/c2ccncc2)n[nH]1	0	55	0	0	0
O=C(O/N=C1\CCS(=O)(=O)c2sccc21)c1ccc(F)cc1	0	0	0	0	-
N=C1/C(=C\c2ccc(Br)o2)C(=O)N=C2SC(CC(=O)N3CCCCC3)=NN12	0	67	0	0	0
Cc1noc(C)c1NC(=O)N[C@@H]1CC[C@@H](CC(=O)Nc2ccc(-c3ccccc3)cc2)O[C@@H]1CO	0	-	0	0	-
Cc1ccc(Sc2ncccc2C(N)=O)cc1	-	106	-	-	0
O=C(O)c1[nH]c2ccccc2c1C(c1cc(Cl)cc([N+](=O)[O-])c1O)c1c(C(=O)O)[nH]c2ccccc12	0	55	0	0	0
CCOC(=O)C1(C)CCCN1C(=O)c1cccc(F)c1 (configuration not stated)	0	59	0	0	0
